# Reference: PubChem BioAssay (EPA / NIEHS)
# Where “and” joins values, the source holds several entries; their conditions need not be identical. Equal values may be shown once. Results filed as inconclusive are left out. Calls of active or inactive are those of the source. Rule for the calls: active = hit-call score of the fitted dose curve at least 0.9, where 1 is the maximum; inconclusive = response in the unintended direction; inactive = score below 0.9.
# Test: TOX21_p53_BLA_p2_viability: Viability Assessment in the Tox21 HCT-116 p53 Agonism Beta-lactamase Assay, Phase 2 (AID 2283591);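 note: compound exposure lasted 16 h at 37 °C; actives lower the ATP signal meaning cytotoxicity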
# From the text: TOX21_p53_BLA_p2 is a cell-based, single-readout assay that uses HCT116, a human intestinal cell line, […] in a 1536-well plate.TOX21_p53_BLA_p2_viability is an assay readout measuring cellular ATP content and detected with CellTiter-Glo Luciferase-coupled ATP quantitation.TOX21_p53_BLA_p2_viability used a type of viability reporter where loss-of-signal activity can be used to understand changes in the cell viability. Furthermore, this assay endpoint can be referred to as a secondary readout, because this assay has produced multiple assay endpoints where this one serves a viability function. To generalize the intended target to other relatable targets, this assay endpoint is annotated to the cell cycle intended target family, where the subfamily is cytotoxicity.
# Thawing Method: Place 14 mL of pre-warmed thaw medium into a 15 mL of conical tub. Remove the vial of cells to be thawed from liquid nitrogen and thaw rapidly by placing at 37C in a water bath with gentle agitation for 1-2 minutes. Decontaminate the vial by wiping with 70% ethanol before opening in a biological safety cabinet. Transfer the vial contents drop-wise into 14 mL of thaw medium in a sterile 15-mL conical tub. Centrifuge cells at 900 rpm for 4 minutes and resuspend in thaw medium. Transfer contents to the T75 tissue culture flask containing Thaw Medium and place flask in a humidified 37C/5% CO2 incubator. Switch to growth medium at first passage.Propagation Method: Aspirate medium, rinse once in DPBS, add 0.25% Trypsin/EDTA and swirl to coat the cell evenly. Add an equal volume of Growth Medium to inactivate Trypsin after 2-3 minutes incubation at 37C. Centrifuge cells at 900 rpm for 4 minutes and resuspend in growth medium. Cell should be passage or fed at least twice a week.Assay Protocol: Harvest cells from culture in growth medium and resuspend in assay medium. 2.2 Dispense 4000 cells/5 uL/well into 1536-well black/clear bottom plates using a Multidrop dispenser. After the cells were incubated at 37C for 5 hours, 23 nL of compounds dissolved in DMSO were transferred to the assay plate by a PinTool resulting in a 217-fold dilution. Incubate the plates for 16 hours at 37C, 5% CO2. Add 1 uL of 6X LiveBLAzer FRET B/G (CCF4-AM) Substrate Mixture to each well using a BioRAPTR dispenser and incubate the plates at room temperature for 2 hours. Measure fluorescence intensity at 460 and 530 nm emission and 405 nm excitation by an Envision detector. Data is expressed as the ratio of 460nm/530nm emissions. Add 4 uL of Cell-titer Glo to each well using BioRAPTR and incubate the plates at room temperature for […]. For cell viability readout that measures cytotoxicity, 4 ul/well of CellTiter-Glo reagent was added into the assay plates using a Flying Reagent Dispenser. After 30 min incubation at room temperature, the luminescence intensity in the plates was measured using a ViewLux plate reader.
Structure (SMILES),outcome,AC50
CCC(Cc1c(I)cc(I)c(N)c1I)C(=O)O (centres undefined),inactive,
O=C1C=CC(=O)N1c1ccc(Cc2ccc(N3C(=O)C=CC3=O)cc2)cc1,,71 µM (active)
CSc1ccc(Cl)cc1,inactive,
CCCCCC/C=C/CCCCCCCC(=O)O,inactive,
CCCCC(CC)COC(=O)c1ccc(N(C)C)cc1 (centres undefined),inactive,
CCCCCCCCn1sc(Cl)c(Cl)c1=O,,85.9 µM (active)
C[C@]12CC[C@H]3C(=CCc4cc(O)ccc43)[C@@H]1CCC2=O,inactive,
CCN=c1cc2oc3cc(NCC)c(C)cc3c(-c3ccccc3C(=O)OCC)c-2cc1C,,38.3 µM (active) and 45.9 µM (active)
CCC(=O)OC(C)c1ccccc1 (centres undefined),inactive,
CN(N=O)C(=O)N[C@@H]1[C@@H](O)[C@H](O)[C@@H](CO)O[C@@H]1O,inactive,
CC(C)(C)C(=O)C1C(=O)c2ccccc2C1=O,inactive,
Cc1ccc(O)c(-n2nc3ccccc3n2)c1,inactive,
O=C(c1ccccc1)c1ccc(O)cc1O,inactive,
CC(C)OC=O,inactive,
O=S(=O)(O)c1ccc(Cl)cc1,inactive,
CO[Si](CCCOCC1CO1)(OC)OC (centres undefined),inactive,
CCCCCCCC/C=C\CCCCCCCC(=O)N(C)CC(=O)O,,37.1 µM (active)

Structure (SMILES),outcome,AC50
CC(=O)CCC(C)C,inactive,
C=CCOC(=O)CC(C)C,inactive,
O=C1c2c(O)ccc(Nc3ccc(CCO)cc3)c2C(=O)c2c([N+](=O)[O-])ccc(O)c21,inactive,
CC(C)CC=C(C=O)c1ccccc1,inactive,
Cc1cc(O)c(C(C)(C)C)cc1C(C)(C)C,,40.6 µM (active)
Cc1ccc2c(c1)OCC(=O)CO2,inactive,
Brc1nc2ccccc2s1,inactive,
CCOC(=O)CCC(C)=O,inactive,
CC(C)CCCC(C)CCO (centres undefined),inactive,
Cc1cc(=O)[nH]c(C(C)C)n1,inactive,
O=C1C=CC(=O)N1c1ccccc1,,69.7 µM (active)
CCc1cc(Cc2cc(CC)c(N)c(CC)c2)cc(CC)c1N,inactive,
CC(O)C#CC(C)O (centres undefined),inactive,
CCC/C=C/CO,inactive,
CCN=C1C=CC(=C(c2ccc(N(CC)CC)cc2)c2ccc(N(CC)CC)cc2)c2ccccc21,,60.4 µM (active)
OCC1CCCO1 (centres undefined),inactive,
Cc1ccc([N+](=O)[O-])c(C)c1,inactive,
